# Rows were chosen to be rich in hits. Some 3.5% of all compounds tested hit in one or more screens of this group.
# GPR151 ag: activators of human GPR151, primary screen, cell-based, PathHunter beta-arrestin, luminescence | PathHunter beta-arrestin GPR151 cells | activation, % at 11.2 µM | actives 1% (n = 650,000) | G-protein coupled receptor 151 (Homo sapiens), Q8TDV0; in the data active = activation above about 4.9%;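 also: 0% = median of compound wells and 100% = cells with positive control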
# Target sequence (Q8TDV0 whole entry, looked up): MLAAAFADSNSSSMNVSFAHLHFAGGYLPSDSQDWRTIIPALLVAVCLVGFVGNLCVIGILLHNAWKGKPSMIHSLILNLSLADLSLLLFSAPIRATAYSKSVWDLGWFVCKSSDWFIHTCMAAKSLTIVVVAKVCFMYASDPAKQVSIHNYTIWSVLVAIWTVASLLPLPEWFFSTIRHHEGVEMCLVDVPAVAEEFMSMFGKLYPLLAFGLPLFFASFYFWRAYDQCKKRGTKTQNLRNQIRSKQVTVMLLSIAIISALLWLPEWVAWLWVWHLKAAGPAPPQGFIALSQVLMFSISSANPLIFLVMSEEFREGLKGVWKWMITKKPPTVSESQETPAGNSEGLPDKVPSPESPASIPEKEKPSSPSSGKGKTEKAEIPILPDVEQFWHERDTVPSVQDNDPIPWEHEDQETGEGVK
# TEAD-YAP block: TEAD-YAP interaction inhibition, primary screen, TEAD-YAP interaction inhibitor project, luminescence, HEK-TIYL cells; TEAD-Gal4/YAP UAS-luciferase luminescence; inhibition, % at 9.12 µM; actives 1.4% (n = 640,000); in the data active = inhibition above about 32%;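 also: 0% = median of test compound wells and 100% = reference inhibitor wells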
# MITF primary: MITF inhibitors, primary screen, biochemical, AlphaScreen, human; AID 1259374, 2018; actives 0.91% (n = 650,000); AlphaScreen MITF homodimerization, bead proximity signal; inhibition, % at 2.6 µM; in the data active = inhibition above about 50%;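 also: 0% = vehicle wells with protein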
# FBW7 act: FBW7 E3 ligase activators, primary screen, biochemical, AlphaScreen, human. F-box/WD repeat-containing protein 7 (Homo sapiens), Q969H0. AlphaScreen FBW7–phospho-cyclin E peptide binding, activator screen. normalized activity (activation), % at 26.1 µM. actives 0.13% (n = 650,000). AID 1259310, 2017; in the data active = normalized activity above about 1.9%;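 also: purified mutant Fbw7 with reduced substrate affinity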
# Active calls of the source: *; . = no result shown.
SMILES,GPR151 ag,TEAD-YAP block,MITF primary,FBW7 act
Cc1ccc(N)c(C(=O)c2cccc(Cl)c2)c1,-1,-8,18,0
O=C1NC(=O)N(c2ccc(Br)cc2)C(=O)/C1=C/c1ccc(O)c(O)c1,1,1,90*,0
CC(C)=CCCC(C)CC1N2CCCN1CC2 (configuration not stated),0,10,1,0
ClCCN(Cc1ccccc1)Cc1ccccc1,-1,-3,-6,0
COc1cc(CN2CCN(c3ccccc3)CC2)cc(OC)c1O,-1,2,36,0
O=C(Nc1ccc(Cl)cc1C(=O)c1ccccc1)c1ccc(F)c(F)c1,2,-4,7,0
CCOc1ccc(-c2nc(CSCC(=O)N3CCC4(CC3)OCCO4)c(C)o2)cc1,1,53*,-2,0
CN1CCC2=C(C1)C(=O)NC1(CCCCC1)N2,-1,-3,-1,1
CC1O[C@@H](OC2C[C@@H](O)[C@]3(CO)[C@H]4[C@H](O)C[C@]5(C)C(C6=CC(=O)OC6)CC[C@]5(O)[C@@H]4CC[C@]3(O)C2)C(O)[C@@H](O)[C@H]1O (some centres not stated),0,.,-1,0
C[C@]12CC[C@H]3[C@@H](CC[C@]4(O)C[C@@H](O)CC[C@]34C=O)[C@@]1(O)CC[C@@H]2C1=CC(=O)OC1,1,101*,18,0
CN1C(=O)NC(=O)/C(=C\c2cccc(Oc3ccccc3)c2)C1=O,-1,15,65*,0
O=C1NC(=S)N(c2ccc(Cl)cc2)C(=O)/C1=C\c1ccc([N+](=O)[O-])o1,1,6,68*,0
CC1CN(c2ccc([N+](=O)[O-])cc2[N+](=O)[O-])CC(C)N1 (configuration not stated),1,1,9,0
CCCCSc1nc2ccccc2c(=O)n1-c1ccccc1OC,-1,12,6,0
O=C1NC(=O)N(c2ccccc2)C(=O)/C1=C/C=C/c1ccccc1[N+](=O)[O-],0,-3,2,0
CCOc1ccc(CN2CCN(c3ccccc3)CC2)cc1,3,-8,35,0
N#CC(C#N)=NNc1ccc(-c2ccccc2)cc1,1,44*,1,0
O=C1NC(=S)NC(=O)C1=Cc1ccc(OCc2cccc(C(=O)O)c2)cc1,-8,63*,5,0
CN1CCN(Cc2ccc(F)cc2F)CC1,2,2,41,0
Cc1c2oc3c(C)ccc(C(=O)N[C@@H]4C(=O)N[C@H](C(C)C)C(=O)N5CCC[C@H]5C(=O)N(C)CC(=O)N(C)[C@@H](C(C)C)C(=O)O[C@@H]4C)c3nc-2c(C(=O)N[C@@H]2C(=O)N[C@H](C(C)C)C(=O)N3CC(=O)C[C@H]3C(=O)N(C)CC(=O)N(C)[C@@H](C(C)C)C(=O)O[C@@H]2C)c(N)c1=O,-1,95*,4,0
CCN(CC)C1=NC(=[N+](CC)CC)c2ccccc21,0,74*,22,1
CCN1CCN(Cc2ccc(Cl)cc2)CC1,0,-1,11,0
O=c1c(O)c(-c2ccc(O)c(O)c2)oc2c(O)c(O)cc(O)c12,4,-18,57*,0
NC(Cc1cc(O)c(O)cc1O)C(=O)O (configuration not stated),0,-7,62*,0
CCCCCC[C@H]1C(=O)O[C@H](C)[C@H](NC(=O)c2cccc(NC=O)c2O)C(=O)O[C@@H](C)[C@@H]1OC(=O)CC(C)C,0,50*,-17,0
SMILES,GPR151 ag,TEAD-YAP block,MITF primary,FBW7 act
CCn1cnc2c(Nc3cccc(Cl)c3)nc(N[C@@H]3CCCC[C@@H]3N)nc21,2,46*,-4,0
O=c1[nH]c(=O)n(Cc2ccccc2Cl)c(O)c1/C=C1\C=CC=N1,1,52*,17,0
C=CCN1C(=O)NC(=O)C(CCc2ccccn2)(CCc2ccccn2)C1=O,1,-2,-4,0
COC(=O)C1(C#N)CC2c3ccccc3C1c1ccccc12 (configuration not stated),3,3,-1,0
O=C1NC(=S)N(c2ccccc2)C(=O)/C1=C/c1ccco1,3,9,66*,-1
CN1C(=O)NC(=O)/C(=C/c2ccc(I)o2)C1=O,0,6,63*,-1
Cc1nc2c(Cl)cc(Cl)cc2c(=O)n1-c1ccccc1,0,2,-3,0
C[C@@H]1C[C@@H]([C@H](O)CC2CC(=O)NC(=O)C2)C(=O)[C@@H](C)C1,-3,98*,-9,0
COc1ccc(-n2cnc3cc(C(=O)N4CCC5(CC4)OCCO5)ccc32)cc1,0,48*,2,0
O=C(CN1CCN(C(=O)Cc2ccc(F)cc2)CC1)c1cccs1,-1,7,24,0
COc1cc(/C=C2\C(=O)NC(=O)N(c3ccc([N+](=O)[O-])cc3)C2=O)ccc1OCC(=O)O,0,12,9,0
COc1ccc(C2SCC(=O)Nc3c2c(-c2ccccc2)nn3-c2ccccc2)cc1OC (configuration not stated),0,52*,19,1
CCOC(=O)c1nc2ccccc2c(=O)n1-c1ccc(C)cc1Br,5,12,7,1
C#CCN1C2CCC1CC(O)(c1ccccc1F)C2 (configuration not stated),-1,2,14,0
Cc1ccc(O)c(CC2C(=O)C3CCN2CC3)c1 (configuration not stated),0,12,13,0
CC(=O)OC1CC[C@@]2(C)C(CCC3C2CC[C@]2(C)C(C4=CC(=O)OC4)C(OC(C)=O)CC32O)C1 (some centres not stated),2,100*,-24,0
Cc1cc(Cl)ccc1OCCCC(=O)O,1,6,2,0
COc1ccc(N2CCN(Cc3ccc(F)cc3F)CC2)cc1,-2,-3,56*,0
CN1CCN(Cc2ccc(N(C)C)cc2)CC1,1,-6,-40,0
NC(=O)C1CCN(/C=C2\C(=O)NC(=O)N(Cc3ccco3)C2=O)CC1,-1,12,58*,0
CCCCC/C=C\C/C=C\C/C=C\C/C=C\CCCC(=O)NCC(O)CC(=O)O (configuration not stated),2,.,7,.

# Screens (PubChem)
